Experimental data reported in PubChem BioAssay (NCI).
This is part of a sample that, as a whole, favours compounds with a hit. Of some 83,000 tested, about 20% had one in any assay.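 Treatment: one concentration, 48 hours, 96-well format. Scoring: percent growth, with anything below 10 considered active.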 Activity calls are given as the source filed them.

Experiments:
Assay in all cases: NCI-60 one-dose screen, 48 h (100 = growth as untreated, 0 = no growth, -100 = all killed)
Details in all cases: 10 µM unless noted
NCI-H23 lung = tested on: NCI-H23 lung
NCI-H226 lung = tested on: NCI-H226 lung
NCI-H322M lung = tested on: NCI-H322M lung
HOP-62 NSCLC = tested on: HOP-62 NSCLC
NCI-H460 lung = tested on: NCI-H460 lung
HOP-92 NSCLC = tested on: HOP-92 NSCLC
NCI-H522 lung = tested on: NCI-H522 lung
A549/ATCC NSCLC = tested on: A549/ATCC NSCLC
786-0 renal = tested on: 786-0 renal
COLO 205 colon = tested on: COLO 205 colon
DU-145 prostate = tested on: DU-145 prostate
K-562 leukemia = tested on: K-562 leukemia
MALME-3M melanoma = tested on: MALME-3M melanoma
MDA-MB-231 breast = tested on: MDA-MB-231 breast
RXF 393 renal = tested on: RXF 393 renal
SF-268 CNS = tested on: SF-268 CNS
SF-295 CNS = tested on: SF-295 CNS
SF-539 CNS = tested on: SF-539 CNS
UACC-257 melanoma = tested on: UACC-257 melanoma
M14 melanoma = tested on: M14 melanoma

Measured: growth

Cc1ccc(NC(=O)Nc2nc3ccc([N+](=O)[O-])cc3s2)cc1
inactive: COLO 205 colon 48.8% | DU-145 prostate 17.9% | K-562 leukemia 10.7% | SF-268 CNS 10.8% | SF-539 CNS 14%
active: NCI-H23 lung -4.55% | NCI-H226 lung 6.4% | NCI-H322M lung 4.58% | HOP-62 NSCLC -4.29% | NCI-H460 lung 3.09% | HOP-92 NSCLC -33% | NCI-H522 lung -10.6% | A549/ATCC NSCLC 4.97% | 786-0 renal 8.32% | MALME-3M melanoma -19.2% | MDA-MB-231 breast 2.83% | RXF 393 renal -12.1% | SF-295 CNS 0.916% | UACC-257 melanoma -12.5% | M14 melanoma 7.25%

O=C(CSc1nc2ccccc2c(=O)n1-c1ccc(S(=O)(=O)Nc2ccc(Cl)nn2)cc1)Nc1ccc(S(=O)(=O)Nc2ccc(Cl)nn2)cc1
inactive: NCI-H23 lung 100% | NCI-H226 lung 99% | NCI-H322M lung 101% | HOP-62 NSCLC 104% | NCI-H460 lung 101% | HOP-92 NSCLC 107% | NCI-H522 lung 101% | A549/ATCC NSCLC 105% | 786-0 renal 98.7% | COLO 205 colon 111% | DU-145 prostate 107% | K-562 leukemia 88.1% | MALME-3M melanoma 102% | MDA-MB-231 breast 102% | RXF 393 renal 102% | SF-268 CNS 101% | SF-295 CNS 102% | SF-539 CNS 103% | UACC-257 melanoma 101% | M14 melanoma 111%

COC(=O)c1ccc(NC2=C(Cl)C(=O)C(C)=C(C)C2=O)cc1
inactive: NCI-H23 lung 68.5% | NCI-H226 lung 72.9% | NCI-H322M lung 99.6% | HOP-62 NSCLC 66.2% | NCI-H460 lung 79.3% | HOP-92 NSCLC 64.9% | NCI-H522 lung 53.1% | A549/ATCC NSCLC 81.5% | 786-0 renal 84.9% | COLO 205 colon 104% | DU-145 prostate 85.3% | MALME-3M melanoma 85% | MDA-MB-231 breast 68.9% | RXF 393 renal 65.8% | SF-268 CNS 87.3% | SF-295 CNS 36.6% | SF-539 CNS 65.9% | UACC-257 melanoma 79.5% | M14 melanoma 45.8%
active: K-562 leukemia 4.61%

COc1ccc(-c2cc(-c3ccc(N(C)C)cc3)n3c(n2)nc2ccccc23)cc1
active: HOP-92 NSCLC -5.95%
inactive: NCI-H23 lung 68% | NCI-H226 lung 60.8% | NCI-H322M lung 82.2% | HOP-62 NSCLC 77.9% | NCI-H460 lung 53.3% | NCI-H522 lung 17.7% | A549/ATCC NSCLC 38.6% | 786-0 renal 42.8% | COLO 205 colon 59.4% | DU-145 prostate 73.3% | K-562 leukemia 20.8% | MALME-3M melanoma 118% | MDA-MB-231 breast 75.2% | RXF 393 renal 86.5% | SF-268 CNS 76.9% | SF-295 CNS 48.6% | SF-539 CNS 82.6% | UACC-257 melanoma 58% | M14 melanoma 29.1%

C#C[C@]1(O)CC[C@H]2[C@@H]3CC=C4c5sc(Nc6ccc(C)cn6)nc5CC[C@]4(C)[C@H]3CC[C@@]21C
inactive: NCI-H226 lung 11.5% | NCI-H322M lung 25.1% | A549/ATCC NSCLC 16.6% | DU-145 prostate 27.9%
active: NCI-H23 lung 1.46% | HOP-62 NSCLC 6.21% | NCI-H460 lung 5.32% | HOP-92 NSCLC -1.7% | NCI-H522 lung -21.5% | 786-0 renal -53.2% | COLO 205 colon -24.4% | K-562 leukemia -2.56% | MALME-3M melanoma -31.4% | MDA-MB-231 breast -1.2% | RXF 393 renal -78.6% | SF-268 CNS -7.73% | SF-295 CNS -70.2% | SF-539 CNS -66.8% | UACC-257 melanoma -42.8% | M14 melanoma -48.8%

CCCN1C=C/C(=C\C(=O)n2ccc3ccccc32)c2ccccc21
inactive: NCI-H23 lung 72.9% | NCI-H226 lung 75.1% | NCI-H322M lung 80.2% | HOP-62 NSCLC 94.6% | NCI-H460 lung 94.5% | HOP-92 NSCLC 47.9% | NCI-H522 lung 78.4% | A549/ATCC NSCLC 84.9% | 786-0 renal 103% | COLO 205 colon 96.4% | DU-145 prostate 87.7% | K-562 leukemia 56.9% | MALME-3M melanoma 104% | MDA-MB-231 breast 76.2% | RXF 393 renal 97.6% | SF-268 CNS 96.4% | SF-295 CNS 83.1% | SF-539 CNS 88.2% | UACC-257 melanoma 102% | M14 melanoma 95.4%

COc1ccc(-c2cc(-c3ccc(N4CCOCC4)cc3)n3c(n2)nc2ccccc23)cc1OC
active: HOP-92 NSCLC -4.32%
inactive: NCI-H23 lung 98% | NCI-H226 lung 85.7% | NCI-H322M lung 94.6% | HOP-62 NSCLC 94.8% | NCI-H460 lung 86.3% | NCI-H522 lung 87.7% | A549/ATCC NSCLC 82.5% | 786-0 renal 84.7% | COLO 205 colon 108% | DU-145 prostate 91.2% | K-562 leukemia 68.9% | MALME-3M melanoma 93.3% | MDA-MB-231 breast 70.9% | RXF 393 renal 72.8% | SF-268 CNS 90.7% | SF-295 CNS 100% | SF-539 CNS 76.7% | UACC-257 melanoma 97.7% | M14 melanoma 93.1%
